About 79,000 compounds went through this panel and 15% of them were active in at least one assay; those are over-represented in the sample as a whole. The source made the active and inactive calls. No stated cut-off is given here; in the data, active means growth inhibition above about 70%; inactive means the rest.
Assays:
[1] = NCI Yeast Anticancer Drug Screen. Data for the rad52 strain (AID 147);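 further: 0% = growth of vehicle-treated control cultures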; settings: S. cerevisiae rad52 mutant growth inhibition, stronger effect = higher value
How it was run: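 Screen used a yeast mutant impaired in DNA repair. After compound exposure, growth was measured. Values reflect inhibition compared with vehicle-treated cells.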

[2] = NCI Yeast Anticancer Drug Screen. Data for the wt1 strain (AID 149);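 further: 0% = growth of vehicle-treated wt1 cultures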; settings: S. cerevisiae wt1 strain (SPY 50644) growth inhibition, stronger effect = higher value
How it was run: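 Each compound is tested on wt1 yeast and the loss of growth versus vehicle gives the inhibition value.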

[3] = NCI Yeast Anticancer Drug Screen. Data for the rad50EPP+ strain (AID 151);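 further: 0% = growth of vehicle-treated control cultures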; settings: S. cerevisiae rad50 mutant strain, stronger effect = higher value
How it was run: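 Exposing the rad50EPP+ strain to each compound, growth was compared with vehicle-only cultures to give inhibition.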

[4] = NCI Yeast Anticancer Drug Screen. Data for the mgt1 strain (AID 153); settings: S. cerevisiae mgt1 mutant growth inhibition, stronger effect = higher value
How it was run: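 Genetically defined yeast (mgt1) treated with compound; inhibition of growth expressed against vehicle-treated controls.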

[5] = NCI Yeast Anticancer Drug Screen. Data for the rad50 strain (AID 155);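 further: 0% = growth of vehicle-only cultures of the same strain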; settings: S. cerevisiae rad50 strain growth inhibition, stronger effect = higher value
How it was run: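 Vehicle-treated cultures provide the reference for the growth inhibition reported for compound-exposed, repair-deficient yeast.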

[6] = NCI Yeast Anticancer Drug Screen. Data for the mec2-1 strain (AID 157); settings: S. cerevisiae mec2-1 strain, stronger effect = higher value
How it was run: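 Readout is yeast growth inhibition, normalised to vehicle-treated controls, in the mec2-1 strain exposed to compound.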

[7] = NCI Yeast Anticancer Drug Screen. Data for the rad14 strain (AID 159);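 further: 0% = growth of vehicle-treated control cultures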; settings: S. cerevisiae rad14 strain growth inhibition, stronger effect = higher value
How it was run: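 Inhibition of growth is reported for a repair-deficient yeast mutant following compound treatment, calculated relative to cultures that received vehicle.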

[8] = NCI Yeast Anticancer Drug Screen. Data for the sgs1 mgt1 strain (AID 161);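 further: 0% = growth of cultures given vehicle only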; settings: S. cerevisiae sgs1 mgt1 strain, stronger effect = higher value
How it was run: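 Yeast cells carrying a defined DNA-repair defect were exposed to test compounds. Growth inhibition was measured relative to vehicle-treated controls.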

[9] = NCI Yeast Anticancer Drug Screen. Data for the CLN2oe strain (AID 163);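 further: 0% = growth of vehicle-only control cultures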; settings: S. cerevisiae CLN2oe strain, stronger effect = higher value
How it was run: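 Values reflect how much compound exposure reduced yeast growth, referenced to vehicle-exposed cells. Assay organism is a strain with a defined genetic change affecting cell-cycle control.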

[10] = NCI Yeast Anticancer Drug Screen. Data for the cln2 rad14 strain (AID 165);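 further: 0% = growth equal to vehicle treated cultures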; settings: S. cerevisiae cln2 rad14 strain, stronger effect = higher value
How it was run: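 Relative to vehicle controls, growth inhibition of compound-treated cln2 rad14 yeast was recorded.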

[11] = NCI Yeast Anticancer Drug Screen. Data for the bub3 strain (AID 167); settings: S. cerevisiae bub3 mutant strain, stronger effect = higher value
How it was run: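 Mutant yeast screening strain plus compound; vehicle-treated cultures serve as the 0% inhibition reference.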

[12] = NCI Yeast Anticancer Drug Screen. Data for the wt2 strain (AID 169); settings: S. cerevisiae wt2 strain growth inhibition, stronger effect = higher value
How it was run: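 Values express reduction in yeast growth under compound treatment, referenced to vehicle-treated cells.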

[13] = NCI Yeast Anticancer Drug Screen. Data for the mlh1 strain (AID 171);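 further: 0% = growth of vehicle-treated control cultures of the same strain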; settings: S. cerevisiae mlh1 strain growth inhibition, stronger effect = higher value
How it was run: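 Steps: expose the defined-mutant yeast strain to compound; expose a parallel culture to vehicle; measure growth; express compound effect as inhibition relative to the vehicle culture.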

[14] = NCI Yeast Anticancer Drug Screen. Data for the mlh1 rad18 strain (AID 175); settings: S. cerevisiae mlh1 rad18 strain growth inhibition, stronger effect = higher value
How it was run: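 Test agents were incubated with a yeast strain of defined genotype (DNA damage repair defect). Inhibition of growth was derived by comparison with vehicle-exposed cultures.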

[15] = NCI Yeast Anticancer Drug Screen. Data for the rad18 strain (AID 177); settings: S. cerevisiae rad18 mutant growth inhibition, stronger effect = higher value
How it was run: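 A genetically defined yeast mutant impaired in DNA damage repair was treated with test compounds, then its growth was measured against cultures receiving vehicle alone.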

[16] = NCI Yeast Anticancer Drug Screen. Data for the sgs1 strain (AID 173);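 further: 0% = growth of vehicle-only control cultures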; settings: S. cerevisiae sgs1 mutant, stronger effect = higher value
How it was run: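 Treat defined-mutant yeast with compound; measure growth; calculate inhibition relative to vehicle-treated cells.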

[17] = at 5.0 µM (retest, dose inferred, filed as 0.5)
[18] = at 50.0 µM (retest, dose inferred, filed as 5.0)

Measured: growth inhibition

O=C([O][Sn]([O]C(=O)c1ccccc1)([c]1ccccc1)[c]1ccccc1)c1ccccc1
inactive: [1]; at 1.2 µM 23% | [1]; at 3.7 µM 21% | [1]; at 11.0 µM 22% | [1]; at 33.0 µM 46% | [2]; at 1.2 µM 0% | [2]; at 3.7 µM 4% | [2]; at 11.0 µM -4% | [2]; at 33.0 µM 9% | [3]; at 1.2 µM 30% | [3]; at 3.7 µM 18% | [3]; at 11.0 µM 24% | [3]; at 33.0 µM 21% | [3]; at 100.0 µM 18% | [4]; at 1.2 µM 1% | [4]; at 3.7 µM 14% | [4]; at 11.0 µM 20% | [4]; at 33.0 µM 43% | [5]; at 1.2 µM 20% | [5]; at 3.7 µM 30% | [5]; [17] 4% | [5]; at 11.0 µM 27% | [5]; at 33.0 µM 40% | [5]; [18] 26% | [5]; at 50.0 µM 68.5% | [6]; at 1.2 µM 21% | [6]; at 3.7 µM 16% | [6]; [17] 12% | [6]; at 11.0 µM 16% | [6]; at 33.0 µM 37% | [6]; [18] 52% | [7]; at 1.2 µM 32% | [7]; at 3.7 µM 23% | [7]; at 11.0 µM 30% | [7]; at 33.0 µM 35% | [8]; [17] -11% | [8]; at 50.0 µM 56.4% | [9]; at 1.2 µM 15% | [9]; at 3.7 µM 16% | [9]; at 11.0 µM 10% | [9]; at 33.0 µM 23% | [9]; at 100.0 µM 57% | [10]; [17] -1% | [10]; at 50.0 µM 60% | [11]; at 1.2 µM 8% | [11]; at 3.7 µM 2% | [11]; [17] -14% | [11]; at 11.0 µM 10% | [11]; at 33.0 µM 30% | [11]; at 50.0 µM 58.5% | [12]; at 1.2 µM 8% | [12]; at 3.7 µM 1% | [12]; at 11.0 µM 20% | [13]; at 1.2 µM 1% | [13]; at 3.7 µM 14% | [13]; at 11.0 µM 20% | [13]; at 33.0 µM 43% | [14]; [17] 11% | [14]; at 50.0 µM 50.1% | [15]; at 1.2 µM 0% | [15]; at 3.7 µM -4% | [15]; at 11.0 µM -2% | [15]; at 33.0 µM 43%
active: [1]; at 100.0 µM 81% | [2]; at 100.0 µM 78% | [4]; at 100.0 µM 86% | [5]; at 100.0 µM 88% | [6]; at 50.0 µM 76.8% | [6]; at 100.0 µM 87% | [7]; at 100.0 µM 82% | [8]; [18] 73% | [10]; [18] 77% | [11]; [18] 87% | [11]; at 100.0 µM 83% | [12]; at 33.0 µM 81% | [12]; at 100.0 µM 97% | [13]; at 100.0 µM 86% | [14]; [18] 76% | [15]; at 100.0 µM 88%

CCCCN(CCCC)CCSc1ccc(Cl)cc1
active: [1]; at 100.0 µM 95% | [2]; at 100.0 µM 93% | [4]; at 100.0 µM 73% | [5]; at 50.0 µM 87.3% | [5]; at 100.0 µM 96% | [6]; at 50.0 µM 94.7% | [6]; at 100.0 µM 92% | [7]; at 100.0 µM 92% | [8]; [18] 70% | [8]; at 50.0 µM 82.4% | [10]; at 50.0 µM 79.4% | [11]; at 50.0 µM 94.5% | [11]; at 100.0 µM 92% | [12]; at 100.0 µM 97% | [16]; at 100.0 µM 95% | [14]; [18] 80% | [14]; at 50.0 µM 88.2% | [15]; at 100.0 µM 89%
inactive: [1]; at 1.2 µM -6% | [1]; at 3.7 µM -13% | [1]; at 11.0 µM -10% | [1]; at 33.0 µM 16% | [2]; at 1.2 µM -1% | [2]; at 3.7 µM 7% | [2]; at 11.0 µM 12% | [2]; at 33.0 µM 31% | [3]; at 1.2 µM -10% | [3]; at 3.7 µM -20% | [3]; at 11.0 µM 13% | [3]; at 33.0 µM 35% | [3]; at 100.0 µM 55% | [4]; at 1.2 µM -4% | [4]; at 3.7 µM -8% | [4]; at 11.0 µM -5% | [4]; at 33.0 µM -5% | [5]; at 1.2 µM -18% | [5]; at 3.7 µM -20% | [5]; [17] 2% | [5]; at 11.0 µM -15% | [5]; at 33.0 µM 28% | [5]; [18] 18% | [6]; at 1.2 µM -5% | [6]; at 3.7 µM -5% | [6]; [17] 3% | [6]; at 11.0 µM -7% | [6]; at 33.0 µM -8% | [6]; [18] 66% | [7]; at 1.2 µM 3% | [7]; at 3.7 µM -5% | [7]; at 11.0 µM 0% | [7]; at 33.0 µM 12% | [8]; [17] 2% | [9]; at 1.2 µM -12% | [9]; at 3.7 µM -12% | [9]; at 11.0 µM -13% | [9]; at 33.0 µM -11% | [9]; at 100.0 µM 59% | [10]; [17] 0% | [10]; [18] 4% | [11]; at 1.2 µM -9% | [11]; at 3.7 µM -5% | [11]; [17] 5% | [11]; at 11.0 µM -7% | [11]; at 33.0 µM 3% | [11]; [18] 43% | [12]; at 1.2 µM -5% | [12]; at 3.7 µM 3% | [12]; at 11.0 µM 13% | [12]; at 33.0 µM 45% | [16]; at 1.2 µM -10% | [16]; at 3.7 µM -7% | [16]; at 11.0 µM 10% | [16]; at 33.0 µM 42% | [14]; [17] 3% | [15]; at 1.2 µM -8% | [15]; at 3.7 µM -11% | [15]; at 11.0 µM -7% | [15]; at 33.0 µM 2%

CC(C)C1=CCC2C(=C1)CCC1C(C)(C(=O)O)CCCC21C (stereo unspecified) (tested in a mixture with another compound)
active: [1]; at 100.0 µM 94% | [2]; at 100.0 µM 97% | [4]; at 100.0 µM 94% | [5]; [18] 98% | [5]; at 50.0 µM 83.5% | [5]; at 100.0 µM 92% | [6]; [18] 99% | [6]; at 50.0 µM 85.2% | [6]; at 100.0 µM 94% | [7]; at 100.0 µM 97% | [8]; [18] 96% | [8]; at 50.0 µM 84.5% | [9]; at 100.0 µM 96% | [10]; [18] 98% | [10]; at 50.0 µM 89.8% | [11]; [18] 97% | [11]; at 50.0 µM 85.5% | [11]; at 100.0 µM 95%
inactive: [1]; at 1.2 µM 0% | [1]; at 3.7 µM 9% | [1]; at 11.0 µM 12% | [1]; at 33.0 µM 41% | [2]; at 1.2 µM 11% | [2]; at 3.7 µM 15% | [2]; at 11.0 µM 12% | [2]; at 33.0 µM 41% | [3]; at 1.2 µM 30% | [3]; at 3.7 µM 33% | [3]; at 11.0 µM 37% | [3]; at 33.0 µM 42% | [3]; at 100.0 µM 47% | [4]; at 1.2 µM 0% | [4]; at 3.7 µM 10% | [4]; at 11.0 µM 6% | [4]; at 33.0 µM 15% | [5]; at 1.2 µM 11% | [5]; at 3.7 µM 12% | [5]; [17] 30% | [5]; at 11.0 µM 16% | [5]; at 33.0 µM 41% | [6]; at 1.2 µM 18% | [6]; at 3.7 µM 13% | [6]; [17] 29% | [6]; at 11.0 µM 15% | [6]; at 33.0 µM 54% | [7]; at 1.2 µM 13% | [7]; at 3.7 µM 22% | [7]; at 11.0 µM 19% | [7]; at 33.0 µM 34% | [8]; [17] 31% | [9]; at 1.2 µM -2% | [9]; at 3.7 µM 6% | [9]; at 11.0 µM -16% | [9]; at 33.0 µM 40% | [10]; [17] 9% | [11]; at 1.2 µM 8% | [11]; at 3.7 µM 11% | [11]; [17] 29% | [11]; at 11.0 µM 0% | [11]; at 33.0 µM 17%

Source: PubChem BioAssay (NCI)
